Source: PubChem BioAssay (NCI)
Compounds without any hit were thinned out: in the full panel of roughly 83,000, 20% have a hit.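 Interpretation: 100, growth as untreated; towards 0, rising growth inhibition; 0, no net growth; 0 to -100, cell death. Compounds scoring below 10 were considered active.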 A number with no mark means an inactive call. Active and inactive are the calls of the source.

Experiments:
Experiment in all cases: NCI-60 one-dose screen, 48 h (100 = growth as untreated, 0 = no growth, -100 = all killed)
Conditions in all cases: 10 µM unless noted
[1] = system: DU-145 prostate
[2] = system: K-562 leukemia
[3] = system: MALME-3M melanoma
[4] = system: MDA-MB-231 breast
[5] = system: RXF 393 renal
[6] = system: SF-268 CNS
[7] = system: SF-295 CNS
[8] = system: SF-539 CNS
[9] = system: UACC-257 melanoma
[10] = system: M14 melanoma
[11] = system: HCT-15 colon
[12] = system: HT29 colon
[13] = system: SNB-75 CNS
[14] = system: SNB-19 CNS
[15] = system: U251 CNS
[16] = system: SK-MEL-5 melanoma
[17] = system: UACC-62 melanoma
[18] = system: LOX IMVI melanoma
[19] = system: SK-MEL-28 melanoma
[20] = system: PC-3 prostate

SMILES | growth [1] | growth [2] | growth [3] | growth [4] | growth [5] | growth [6] | growth [7] | growth [8] | growth [9] | growth [10] | growth [11] | growth [12] | growth [13] | growth [14] | growth [15] | growth [16] | growth [17] | growth [18] | growth [19] | growth [20]
COc1cc(-c2nc3occn3c2-c2ccnc(NCCCNS(=O)(=O)c3ccccc3)n2)ccc1F | 52.5% | 26.5% | 18.4% | 45.1% | 48.6% | 52.8% | 46% | 78.8% | 41.4% | 17.2% | 37.5% | 16.7% | 102% | 78.2% | 73.4% | -22.4% (active) | 4.35% (active) | 31.5% | 38% | 
COc1cc(Nc2ncccc2NC(=O)c2cn(Cc3cccc(Oc4ccccc4)c3)nn2)cc(OC)c1 | 86.2% | 45.4% | 92.3% | 66% | 74.6% | 73.8% | 93.4% | 93% | 104% | 67.6% | 68.7% | 88.8% | 79.9% | 79.6% | 80.2% | 60% | 65.5% | 75.1% | 83.3% | 
C=C(CO)[C@@H]1CC[C@]2(COC3CCCCO3)CC[C@]3(C)[C@H](CC[C@@H]4[C@@]5(C)C=C(C=O)C(=O)C(C)(C)[C@@H]5CC[C@]43C)[C@@H]12 (stereo partly drawn) | -98% (active) | -60.7% (active) | -78.4% (active) | -58.4% (active) | -86.2% (active) | -83.2% (active) | -89.5% (active) | -90.1% (active) | -64.4% (active) | -65.5% (active) | -90.5% (active) | -83.6% (active) | -51.6% (active) | -83.8% (active) | -88.6% (active) | -95.1% (active) | -76.7% (active) | -88.4% (active) | -71.3% (active) | 
C=CC(=O)NCCOc1cccc(Nc2cc(NCCCNC(=O)C3CCC3)c(Br)cn2)c1 | 8.96% (active) | 9.43% (active) | -19% (active) | -25.6% (active) | -77% (active) | -25.3% (active) | 2.75% (active) | -58.3% (active) | -11.6% (active) | -18.7% (active) | 1.43% (active) | -15.2% (active) | -69.2% (active) | 5.36% (active) | 0.984% (active) | -41.4% (active) |  | -25.3% (active) | -11.9% (active) | 5.12% (active)
COc1ccc2c(c1)c(-c1ccc(-c3cn(C)c4ccc(OC)cc34)[nH]1)cn2C | 66.2% | 0.411% (active) | 30.2% | -3.99% (active) | -28.5% (active) | 9.71% (active) | 44.5% | -57.3% (active) | 87% | 43.6% | 4.19% (active) | 48% | 17.9% | 27.2% | -62.9% (active) | 29.6% | 5.29% (active) | -17.8% (active) | -20.1% (active) | 
CCOC(=O)n1cc(-c2nonc2-c2cn(C)c3ccccc23)c2ccccc21 | 57.2% | 11.2% | 41% | 46% | 63.5% | 54% | 27.8% | 21.9% | 68.9% | 21.5% | 31.2% | 12.8% | 16.3% | 35.3% | 26.7% | 46.3% |  |  | 57.4% | 48.1%
CCCCCCCCCCCCCCCCCCOc1ccccc1CC(=O)OCC[N+]1(C)CCOCC1 | 70.8% | 58% | 67.2% | 49.8% | 1.62% (active) | 36.2% | 87.3% | 71.6% | 103% | 69.9% | 90% | 47.9% | 19.7% | 54.4% | 30.1% | 79.8% | 60.8% | 55.9% | 85.7% | 
Cc1c(N2CN3C[C@H](C)N4CN(c5c(C)n(C)n(-c6ccccc6)c5=O)CN5C[C@@H](C)N(C2)C3C54)c(=O)n(-c2ccccc2)n1C (stereo partly drawn) | 112% | 17.9% | 104% | 117% | 101% | 100% | 99.3% | 91.2% | 105% | 99.8% | 96.4% | 102% | 107% | 101% | 105% | 102% | 96.7% | 96% | 101% | 
COc1ncc2cc1NS(=O)(=O)c1cccc(c1)C(=O)NCC1=CC=C(S1)c1ncnc3c1SC2=C3C | 9.14% (active) | 4.66% (active) | -39.2% (active) | 10.9% | -62.8% (active) | 0.0661% (active) | -21.6% (active) | -55.3% (active) | -1.33% (active) | -43.9% (active) | -18.2% (active) | 4.55% (active) | -12.9% (active) | 11.5% | -10.2% (active) | -38.2% (active) | -46.7% (active) | -32.1% (active) | -62.2% (active) | 
NC(=O)c1ccc(NC(=O)c2oc3ccccc3c2-c2cnn(-c3ccccc3)c2)cc1 | 7.15% [50 µM] (active) | 46% [50 µM] | -7.76% [50 µM] (active) | -68% [50 µM] (active) | -29.1% [50 µM] (active) | 27.4% [50 µM] | 15.6% [50 µM] | -21.7% [50 µM] (active) | 47.3% [50 µM] | -0.698% [50 µM] (active) | 43.2% [50 µM] | 2.07% [50 µM] (active) | -25.5% [50 µM] (active) | 2.3% [50 µM] (active) | -19.2% [50 µM] (active) | 4.65% [50 µM] (active) | 45.3% [50 µM] | -22.6% [50 µM] (active) | 25.6% [50 µM] | 
Cn1cc(-c2nn3cc(-c4ccccc4)nc3s2)c2ccccc21 | 99.2% | 29.3% | 55.3% | 67.3% | 89.3% | 81.2% | 78.9% | 78% | 76.9% | 51.5% | 44.7% | 44.5% | 39.8% | 73.4% | 77.9% | 65.5% | 54% | 79.4% | 71.1% | 
C[N+](C)(C/C=C/c1ccccc1)Cc1ccccc1 | 102% | 110% | 86.8% | 102% | 99.2% | 90.3% | 93.5% | 93.9% | 97.7% | 85.6% | 97.8% | 91.9% | 87.5% | 104% | 102% | 95.6% |  | 89% | 102% | 97%
COc1ccc(/C(C)=C(\c2ccc(Cl)cc2)c2ccc(OCCN3CCCC3)cc2)cc1 | 62.6% | -1.6% (active) | 4.84% (active) | 25.5% | 32.6% | 51.8% | -7.32% (active) | 45.9% | -26.8% (active) | -13.7% (active) | 7.96% (active) | -18.1% (active) | 91.4% | 52.1% | 19.4% | -63.2% (active) | -0.373% (active) | -46.5% (active) | -16.8% (active) | 
CCN1CCN(CC(=O)Nc2nc3ccc(NCc4ccc(Br)cc4)cc3s2)CC1 | 83.9% | -49.7% (active) | -68.2% (active) | 45.6% | 63.9% | 72.1% | 86.4% | 39.2% | 17.7% | -56.2% (active) | -18.8% (active) | 2.33% (active) | 89.4% | 76.3% | 52.9% | 47.6% | -47.1% (active) | -76.4% (active) | -66.6% (active) | 
O=C1/C(=C/c2ccc(C(F)(F)F)cc2)COc2ccc(O)c(O)c21 | 16.1% | 3.76% (active) | 23.6% | -10% (active) | 24.5% | -0.987% (active) | 85.8% | -83.9% (active) | 25.3% | 42.3% | -6.49% (active) | 8.23% (active) | 33.4% | 27.1% | -50.6% (active) | 68.5% |  | -90.8% (active) | 72.1% | -36.1% (active)
Cc1cc(N2CCCCC2)nc(N2CCN(CC(=O)Nc3ccc4c(ccn4Cc4ccccc4)c3)CC2)n1 | 79.6% | 35.4% | 70.4% | 64.3% | 36.2% | 80.5% | 42.9% | 80.3% | 71% | 50.9% | 48.1% | 12.4% | 66.4% | 70% | 40.3% | 57.6% | 56.5% | 60.7% | 73.7% | 
